# Assay results: PubChem BioAssay (NCATS)
# Inconclusive results are not listed. Values without a mark were called inactive. Activity calls are given as the source filed them. The call rests on the fitted dose curve; in most records, active means well fitted curve in the direction sought with a large enough effect; inconclusive means small, poorly fitted or top-dose-only effect, or another doubt; inactive means no such curve, though single readings can be large; an effect the other way counts as inactive or inconclusive.
# Assay: qHTS of pediatric cancer cell lines to identify multiple opportunities for drug repurposing: Primary screen for Rh41 cells (AID 1347108);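 further: luminescence drop marks cytotoxic hits; nearly all actives have a fitted effect of over 70% in size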
# Conditions: Rh41 rhabdomyosarcoma viability, CellTiter-Glo luminescence, 48 h; series mostly up to 46 µM; activity change, negative = cytotoxic: at the top concentration
# Summary of the method: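 Following a 5-hour attachment period, cells at 500-1,000/well received compounds and were cultured for 48 hours. CellTiter-Glo was added and luminescence read to estimate viable, metabolically active cells.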
row,Structure (SMILES),"activity change, negative = cytotoxic"
1,CCO/N=C(\CC)C1=C(O)CC(c2c(C)cc(C)cc2C)CC1=O (stereo not drawn),22.2% [at 92.7 µM]
2,CCCN1CCO[C@@H]2c3cc(O)ccc3OC[C@@H]21,13.5%
3,Cc1c(N)nc([C@H](CC(N)=O)NC[C@@H](N)C(N)=O)nc1C(=O)N[C@H](C(=O)N[C@@H](C)[C@H](O)[C@@H](C)C(=O)N[C@@H](C(=O)NCCc1nc(-c2nc(C(=O)NCCC[S+](C)C)cs2)cs1)[C@@H](C)O)C(O[C@H]1O[C@H](CO)[C@H](O)[C@@H](O)[C@@H]1O[C@H]1O[C@H](CO)[C@@H](O)[C@H](OC(N)=O)[C@H]1O)c1cnc[nH]1 (stereo partly drawn),-9.96%
4,CC(C)[C@H]1C(=O)N[C@H](CO)Cc2c[nH]c3cccc(c23)N1C,-13.4%
5,C#C[C@]1(O)C=C[C@@H]2[C@@H]3CCC4=CC(=O)CC[C@@H]4[C@H]3CC[C@@]21CC,24.5%
6,CC1(C)CC/C(=C/c2ccc(Cl)cc2)C1(O)Cn1cncn1 (stereo not drawn),14.6% [at 92.7 µM]
7,CCCCOC(=O)c1ccccc1C(=O)OCc1ccccc1,34% [at 92.7 µM]
8,Oc1ccc2c3c1O[C@H]1c4[nH]c5c(c4C[C@@]4(O)[C@@H](C2)N(CC2CC2)CC[C@]314)C[C@@]1(O)[C@H]2Cc3ccc(O)c4c3[C@@]1(CCN2CC1CC1)[C@H]5O4,28.1%
9,CCCCCCCCCC(CC)c1ccc(S(=O)(=O)O)cc1 (stereo not drawn),22.2% [at 92.7 µM]
10,CCC(=O)O[C@@H]1C=C2CCC3C(CCC4(C)C3CC[C@@H]4OC(=O)CC)C2CC1 (stereo partly drawn),21.7%
11,Nc1ccc(N=Nc2ccccc2)cc1,-23.2% [at 92.7 µM]
12,C[C@](O)(COc1ccc(C#N)cc1)C(=O)Nc1ccc(C#N)c(C(F)(F)F)c1,-12.5%
13,CCOP(=O)(OCC)C(C)NC(=O)N(CCCl)N=O (stereo not drawn),15.9%
14,CC1(N2CCC(n3c([C@@H]4CCCNC4)nc4ccccc43)CC2)CCCCCCC1,-1.65%
15,Cc1cc(O)ccc1Cl,23.3%
16,C#CC1(O)CCC2C3CCC4=CC(=O)CCC4(C)C3CCC21C (stereo not drawn),5.18%
17,CCCCCCCCc1ccc(O)cc1,27.5% [at 92.7 µM]
18,CC(=O)Nc1ccc(OC[C@](C)(O)C(=O)Nc2ccc([N+](=O)[O-])c(C(F)(F)F)c2)cc1,-11.7%
19,CCN(CC)C(=O)c1ccc(C2=CC3(CCNCC3)Oc3cccc(O)c32)cc1,11.6%
20,CC(N[C@H]1C[C@H]1c1ccccc1)c1ccc2c(c1)OCCO2 (stereo partly drawn),13.5%
21,COc1ccc(CC2NCCc3cc(OC)c(OC)cc32)cc1OC (stereo not drawn),19.5%
22,O=S(=O)(c1ccc(Cl)cc1)c1ccc(Cl)cc1,8.87% [at 92.7 µM]

# Assay: qHTS of pediatric cancer cell lines to identify multiple opportunities for drug repurposing: Confirmatory screen for A673 cells (AID 1347110);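 further: cells exposed to compound for 48 h before the viability read; nearly all actives have a fitted effect of over 65% in size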; further: potency means the concentration at half of the fitted maximal effect;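 on activity change, negative = cytotoxicity: plate controls were DMSO neutral control for no effect and bortezomib positive control for full effect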
# Conditions: A673 Ewing sarcoma cell viability; series mostly up to 45.9 µM; activity change, negative = cytotoxicity: at the top concentration
# Summary of the method: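 Viability was read as ATP luminescence (CellTiter-Glo) after 48 h of compound exposure at 37 C in A673 cells seeded at 500-1,000/well. Titrations reached 46 uM final, with 11 points in the confirmatory screen. Concentration-response curves were fitted directly.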
Structure (SMILES),"activity change, negative = cytotoxicity",Potency
CCCN1CCO[C@@H]2c3cc(O)ccc3OC[C@@H]21,4.36%,–
Cc1c(N)nc([C@H](CC(N)=O)NC[C@@H](N)C(N)=O)nc1C(=O)N[C@H](C(=O)N[C@@H](C)[C@H](O)[C@@H](C)C(=O)N[C@@H](C(=O)NCCc1nc(-c2nc(C(=O)NCCC[S+](C)C)cs2)cs1)[C@@H](C)O)C(O[C@H]1O[C@H](CO)[C@H](O)[C@@H](O)[C@@H]1O[C@H]1O[C@H](CO)[C@@H](O)[C@H](OC(N)=O)[C@H]1O)c1cnc[nH]1 (stereo partly drawn),–,9.27 µM (active)
CCCCCC[C@H]1C(=O)O[C@H](C)[C@H](NC(=O)c2cccc(NC=O)c2O)C(=O)O[C@@H](C)[C@@H]1OC(=O)CC(C)C,–,13.1 µM (active)
O=C1C(I)=CC(=C(c2cc(I)c(O)c(I)c2)c2ccccc2C(=O)O)C=C1I,–,3.69 µM (active)
CC=C(C)C(=O)N[C@@H](c1ccccc1)[C@@H](O)C(=O)O[C@H]1C[C@@]2(O)[C@@H](OC(=O)c3ccccc3)[C@@H]3[C@]4(OC(C)=O)CO[C@@H]4C[C@H](O)[C@@]3(C)C(=O)[C@H](OC(C)=O)C(=C1C)C2(C)C,–,0.0329 µM (active)
S=C(SSC(=S)N1CCCCC1)N1CCCCC1,–,10.4 µM (active)
